# Over roughly 33,000 sequences, “E-score (-0.5 to 0.5)” has its median near -0.0034; the highest 2% begin near 0.25. For the sample, the highest values were picked, then their nearest neighbours and some sequences at random.
# Molecular target: T1, Yap3 (UniProt P38749)
# T1 sequence: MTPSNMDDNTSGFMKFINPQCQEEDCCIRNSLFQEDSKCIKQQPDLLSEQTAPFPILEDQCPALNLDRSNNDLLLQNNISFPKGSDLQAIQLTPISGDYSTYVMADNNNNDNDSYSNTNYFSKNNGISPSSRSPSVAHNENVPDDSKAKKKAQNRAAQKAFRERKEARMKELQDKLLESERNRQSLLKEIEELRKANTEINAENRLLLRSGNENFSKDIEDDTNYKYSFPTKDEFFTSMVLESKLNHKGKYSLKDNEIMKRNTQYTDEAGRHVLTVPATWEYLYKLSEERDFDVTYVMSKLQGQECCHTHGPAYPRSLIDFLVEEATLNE
# Test: PBM E-score (8-mer binding enrichment) (E-score (-0.5 to 0.5)); higher = stronger / more preferred TF binding
# Conditions: protein concentration: 100 nM; construct: GST-full length
# Method in brief: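 Yeast transcription factors carrying a GST tag, as full-length proteins or DNA-binding domains, were produced by PURExpress in vitro transcription/translation. About 100-200 nM protein was applied to universal all-10-mer Agilent arrays, double-stranded by primer extension on fresh or once-stripped slides. Bound protein was detected with fluorescent anti-GST, and scans were normalised with masliner. The Universal PBM Analysis Suite gave each ungapped eight-base word, pooled with its reverse complement, an E-score, a modified Wilcoxon-Mann-Whitney statistic.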
row,Sequence,PBM E-score
1,CGAACTTA,0.0175
2,ATTTTTAC,0.0674
3,CCCTTGAC,-0.0534
4,TCGAAGAA,-0.0713
5,GGGAAAAC,0.0844
6,GAACTGTA,0.208
7,GCAATTAA,0.112
8,CTGCACTA,0.262
9,ATGCGCAA,0.0772
10,AATCAACA,0.304
11,AATTACGT,0.308
12,ATTAAACG,0.215
13,ATTAATTC,0.3
14,GGCGGGGA,0.233
15,TCCATCCA,-0.0216
16,GGTAATAC,0.208
17,GTACTTCA,0.287
18,ATTTGTAG,0.117
19,GAAAGATA,0.217
20,TCGGGCCA,-0.132
21,GCGATTAA,0.216
22,CGAGCATC,0.00988
23,CAGGCAAG,-0.0287
24,ACCCGCAA,-0.239
25,GTGAGTAA,0.154

row,Sequence,PBM E-score
1,ACTGATCA,0.131
2,CGTGAGTA,-0.0244
3,CTTTTGTC,0.0462
4,AGATCACG,0.128
5,AATAAAAG,0.0973
6,AAGTCGAA,-0.0326
7,CGTCTGAC,0.066
8,ACAGCCAT,-0.0294
9,GTTACTGA,0.106
10,GACAGCTA,-0.119
11,AATATCAA,0.244
12,AGTAAACT,0.0322
13,AGACAATC,0.129
14,CCACCCAA,-0.0309
15,CAAAGTGA,0.0818
16,ATTAATCC,0.0925
17,CGTAGCTA,-0.05
18,CGTATTAG,0.152
19,AACTATAT,0.309
20,TCCTAAAA,-0.115
21,AGAATTAG,0.0612
22,CTATTCAC,0.133
23,CAAGGGTC,-0.0382
24,GAAAAACA,0.094
25,AATGCGCA,0.295

row,Sequence,PBM E-score
1,CATCGCGA,0.112
2,ACATCCTC,-0.0125
3,GTTTAAGA,-0.0881
4,ACTTATAG,-0.0355
5,GGAGAAGA,-0.148
6,AGACTGTC,-0.163
7,CCCAGTTC,-0.0993
8,AGTAATAA,0.254
9,AAAATTTG,0.0972
10,AGAATAAT,0.24
11,AAATGTAA,0.227
12,AGTAATAC,0.113
13,ATACGTAG,0.0583
14,CATTTTAA,0.219
15,AATATGTG,0.273
16,AATATGAG,0.0655
17,TATTTCAA,0.235
18,ACTACCTG,0.0736
19,CATAACAA,0.18
20,GACAAATC,0.175
21,AATATGAT,0.279
22,AACAGAAA,0.157
23,ACCCCTCT,-0.251
24,CAGCGAAG,-0.16
25,CTTGGTAA,0.101

row,Sequence,PBM E-score
1,GGTTCTAA,0.218
2,CTATAAGA,0.182
3,GTACATTA,0.0635
4,CTTCGTTC,0.0138
5,CGCTCACC,-0.0419
6,AATTTAGT,0.21
7,CCCAACGA,-0.0115
8,AACATACG,0.183
9,ATAAATAT,0.267
10,GTTATTGA,0.117
11,AAATGAAA,0.324
12,ACCTCCTC,-0.145
13,ACAAAACC,0.272
14,AAATAATT,0.287
15,AATTTAAC,0.113
16,GGAATTAC,0.235
17,GTACGTCA,0.267
18,AGAAATGA,0.0784
19,ACTAATAA,0.303
20,ATTTCATG,-0.0106
21,AACGGATT,0.233
22,CTCCCTCA,-0.122
23,ATGTTGCA,0.0661
24,TATACTGA,0.295
25,CTGTGCCA,-0.119

row,Sequence,PBM E-score
1,CATATTGA,0.0743
2,CTCGGAAA,0.0289
3,CAATGATA,0.137
4,GACTGCAA,-0.0662
5,GCATATGA,0.214
6,ACCCAGAA,0.158
7,TATTAATA,0.301
8,AGTAAATG,0.0753
9,ATGCATTA,0.333
10,CGGCCCAG,-0.332
11,AATTCACA,0.238
12,AAATTACC,0.235
13,AACGTAAT,0.353
14,ACAAGGGG,-0.193
15,CCTCTGGA,-0.136
16,CTTACGAC,0.0511
17,GCTGCTCC,-0.307
18,GTCATTAA,0.3
19,AGTAGTGG,0.0946
20,AACGCGCT,-0.012
21,ACAATTAC,0.203
22,CGCACACG,-0.135
23,AAAATGAT,0.265
24,TAAAATGA,0.23
25,CTCGTAAG,0.257

row,Sequence,PBM E-score
1,TATGAATA,0.266
2,ACAACAGA,-0.0683
3,AATTGGAG,-0.0503
4,TATTATAA,0.281
5,AACGCGCA,0.103
6,ACCATTAA,0.26
7,AAAACTAT,0.182
8,ATCTATCC,0.00162
9,ATAGAGCA,0.0256
10,ATTTTATC,0.235
11,GCAAACAA,0.272
12,GACAAAAC,0.179
13,TAATATCA,0.275
14,GTATATAC,0.0969
15,AACCATCC,-0.0788
16,GGGTAATA,0.0455
17,CAGACAAC,0.0898
18,TATAGTAA,0.27
19,ACGGTTGC,-0.0961
20,AAACCCGA,0.261
21,AACAAAGT,0.221
22,CCGCCACC,-0.155
23,ATACTTCA,0.0363
24,AGAATTCT,0.124
25,AGTTGAAC,0.00888

row,Sequence,PBM E-score
1,ATTATTAA,0.378
2,GGCGCTGA,-0.124
3,AGACATAT,0.185
4,CCTATTGA,0.0457
5,TCAGCGCA,-0.216
6,AAATCACC,0.235
7,GAGAGCGA,-0.166
8,ACTGCCAG,-0.0114
9,CTATGATA,0.0744
10,ATCATAAT,0.293
11,AAGAATTG,0.171
12,ATATCAAC,0.166
13,AATATATT,0.331
14,ATCCTATA,0.26
15,AAATCCTT,-0.0476
16,GGGGGACC,-0.358
17,ATTACCAC,0.136
18,GTGCCCAA,-0.0496
19,AAATACAA,0.197
20,CATAATTC,0.23
21,AGACTGAA,-0.0205
22,ATTTATAC,0.302

# From the supplement of paper PMC3334620
